Compound activity deposited in PubChem by National Center for Advancing Translational Sciences (NCATS).
JMJD2A Tudor = JMJD2A Tudor domain (human) inhibition; O75164; AlphaScreen JMJD2A-Tudor / H3K4me3 peptide binding; Potency, µM (series often up to 114 µM), for inactives: at the highest dose activity change, negative = inhibition, most hits filed as inhibitors; 390,000 tested, 4.4% active; AID 504339; further: on the % scale 0 is the no-effect control and ±100 the full control effect; nearly all actives have a fitted effect of over 50% in size
BAZ2B inh = BAZ2B (human) inhibition; AlphaScreen BAZ2B-H3K14Ac peptide displacement; Potency, µM (doses to about 114 µM), for inactives: top-dose activity change, negative = inhibition, most hits filed as inhibitors; Q9UIF8; 360,000 tested, 4.4% active; further: on the % scale 0 is the no-effect control and ±100 the full control effect; nearly all actives have a fitted effect of over 60% in size
Target sequence (Q9UIF8 whole entry, looked up): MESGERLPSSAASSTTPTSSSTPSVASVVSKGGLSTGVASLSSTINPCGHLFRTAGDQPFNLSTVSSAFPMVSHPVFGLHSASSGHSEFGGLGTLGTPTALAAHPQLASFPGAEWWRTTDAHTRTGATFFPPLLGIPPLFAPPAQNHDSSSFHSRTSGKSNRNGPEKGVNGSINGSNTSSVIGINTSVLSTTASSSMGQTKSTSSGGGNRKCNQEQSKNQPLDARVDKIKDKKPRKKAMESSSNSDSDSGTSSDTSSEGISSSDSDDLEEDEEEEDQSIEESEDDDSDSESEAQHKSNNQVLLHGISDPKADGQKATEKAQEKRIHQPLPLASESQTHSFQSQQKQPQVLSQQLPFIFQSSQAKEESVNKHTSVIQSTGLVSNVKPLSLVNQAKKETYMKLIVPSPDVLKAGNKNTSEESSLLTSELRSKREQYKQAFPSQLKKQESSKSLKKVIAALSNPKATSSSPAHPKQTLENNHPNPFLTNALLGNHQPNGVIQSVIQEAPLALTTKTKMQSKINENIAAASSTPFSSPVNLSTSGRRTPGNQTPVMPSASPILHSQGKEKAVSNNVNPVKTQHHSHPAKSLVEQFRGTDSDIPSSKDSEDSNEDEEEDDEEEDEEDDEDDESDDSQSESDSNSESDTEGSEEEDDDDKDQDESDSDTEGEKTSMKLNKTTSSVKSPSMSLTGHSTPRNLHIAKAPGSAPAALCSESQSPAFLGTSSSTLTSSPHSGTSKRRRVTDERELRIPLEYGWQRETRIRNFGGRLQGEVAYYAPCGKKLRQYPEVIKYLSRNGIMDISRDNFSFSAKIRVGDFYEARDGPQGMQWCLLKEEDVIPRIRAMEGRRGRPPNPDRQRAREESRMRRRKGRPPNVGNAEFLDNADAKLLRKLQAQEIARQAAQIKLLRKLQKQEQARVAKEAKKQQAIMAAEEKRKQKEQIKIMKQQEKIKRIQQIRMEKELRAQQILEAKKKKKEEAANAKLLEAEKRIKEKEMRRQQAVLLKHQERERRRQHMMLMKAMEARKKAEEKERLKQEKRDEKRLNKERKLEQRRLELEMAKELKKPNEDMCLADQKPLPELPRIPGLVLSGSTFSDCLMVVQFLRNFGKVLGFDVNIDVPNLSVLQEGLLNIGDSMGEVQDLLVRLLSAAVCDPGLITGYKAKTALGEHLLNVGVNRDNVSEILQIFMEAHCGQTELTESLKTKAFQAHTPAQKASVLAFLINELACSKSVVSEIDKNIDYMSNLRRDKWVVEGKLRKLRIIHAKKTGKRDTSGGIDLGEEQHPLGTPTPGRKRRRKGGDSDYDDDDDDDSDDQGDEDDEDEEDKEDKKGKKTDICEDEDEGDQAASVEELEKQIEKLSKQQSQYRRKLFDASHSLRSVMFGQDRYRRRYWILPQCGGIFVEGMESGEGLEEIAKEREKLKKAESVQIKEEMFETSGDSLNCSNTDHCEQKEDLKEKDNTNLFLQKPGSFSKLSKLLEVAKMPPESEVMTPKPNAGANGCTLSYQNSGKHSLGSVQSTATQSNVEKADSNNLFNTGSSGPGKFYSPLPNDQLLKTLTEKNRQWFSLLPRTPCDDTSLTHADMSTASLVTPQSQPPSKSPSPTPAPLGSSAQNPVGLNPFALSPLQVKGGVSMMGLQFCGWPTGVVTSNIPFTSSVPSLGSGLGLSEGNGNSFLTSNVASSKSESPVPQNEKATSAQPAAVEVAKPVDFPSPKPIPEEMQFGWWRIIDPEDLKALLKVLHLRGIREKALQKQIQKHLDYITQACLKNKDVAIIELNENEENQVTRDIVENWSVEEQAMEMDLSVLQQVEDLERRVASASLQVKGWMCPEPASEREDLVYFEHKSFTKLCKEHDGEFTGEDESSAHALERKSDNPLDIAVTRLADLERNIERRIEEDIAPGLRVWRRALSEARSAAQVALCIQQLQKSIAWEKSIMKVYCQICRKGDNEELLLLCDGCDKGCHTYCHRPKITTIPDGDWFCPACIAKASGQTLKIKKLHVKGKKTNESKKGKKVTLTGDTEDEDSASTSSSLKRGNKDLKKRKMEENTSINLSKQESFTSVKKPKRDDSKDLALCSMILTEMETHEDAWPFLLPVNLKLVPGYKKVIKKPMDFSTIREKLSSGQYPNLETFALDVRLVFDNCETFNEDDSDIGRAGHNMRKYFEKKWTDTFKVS
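Multi-concentration screen (max 110 uM) measuring displacement of acetylated histone H3 peptide from BAZ2B by AlphaScreen, using 50 nM protein, 50 nM peptide and 10 ug/mL streptavidin donor plus Ni-chelate acceptor beads.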
Sfp inh = inhibitors of Bacillus subtilis Sfp phosphopantetheinyl transferase; Q9F4F7; Biochemical Sfp PPTase activity, qHTS; Potency, µM, inactives show largest response in the series, negative = inhibition, actives largely listed as inhibitors; 310,000 tested, 3.5% active; AID 1490;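 further: the enzyme is Sfp with the accession as filed and its product quenches rhodamine fluorescence; 0% = enzyme reaction without inhibitor and -100% = no enzyme wells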
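Sfp 15 nM + cpd, 15 min RT; start w/ rhodamine-CoA 5 uM, BHQ-2-YbbR 12.5 uM (final); 50 mM Hepes pH 7.6, 10 mM MgCl2, 0.01% NP-40, 0.01% BSA; read 525/598 nm at 0 and 30 min.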
HP1b binding inh = blocks HP1-beta chromodomain binding to methylated histone tails; P83916; Potency, µM (highest dose often 114 µM), without a hit: top-dose activity change, negative = inhibition, hits mostly inhibitors; 390,000 tested, 0.56% active; AlphaScreen HP1-beta / biotin-H3K9me3 peptide binding; further: nearly all actives have a fitted effect of over 70% in size
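Compound inhibition of the preformed complex between 50 nM HP1-beta and 50 nM biotinylated H3K9me3 peptide was read by AlphaScreen. Buffer was PBS pH 7.4 with 0.01% Tween-20. Incubations ran 30 min at room temperature, with 10 ug/mL donor/acceptor beads.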
G9a block = blocks human histone lysine methyltransferase G9a. G9a H3K9 monomethylation, AlphaScreen, 2 h. Potency, µM (highest dose often 102 µM), inactives show at the top dose activity, negative = inhibition, most hits filed as inhibitors. 350,000 tested, 8.8% active; further: on the % scale 0 is the no-effect control and ±100 the full control effect; nearly all actives have a fitted effect of over 75% in size
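G9a (20 nM) was preincubated 15 min with compound, then reacted 2 h at room temperature with 500 nM biotin-H3K9 peptide and 20 µM SAM. Monomethyl-H3K9 detected by AlphaScreen using anti-H3K9me1 antibody.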
Active calls of the source: *; ? = inconclusive; . = not tested or not shown; [ ] = another dose, or the depositor's remark. In the library only some 12% were active in any assay of this set; here they are far more common. The call rests on the fitted dose curve; in most records, active means well fitted curve in the direction sought with a large enough effect; inconclusive means small, poorly fitted or top-dose-only effect, or another doubt; inactive means no such curve, though single readings can be large; an effect the other way counts as inactive or inconclusive. Potency means the concentration at half of the fitted maximal effect.

SMILES | JMJD2A Tudor | BAZ2B inh | Sfp inh | HP1b binding inh | G9a block
Cc1ccc2nc(SCC(=O)NCCCN3CCCC3=O)[nH]c2c1 | 3% | 5% | . | 51% | 12%[12.7 µM]
Cc1ccc2c(c1)c1c(c(=O)n(-c3ccccc3C)c(=O)n1CC(=O)NCCC1=CCCCC1)n2C | -12% | -6% | . | 16% | -5%[59 µM]
COC(=O)c1ccccc1C(=O)N1CCCC(CCC(=O)NCc2ccc(F)c(F)c2)C1 (stereo not given) | -4% | -26% | -11% | 49% | 5.6µM*
Cc1ccc(S(=O)(=O)c2nc(-c3ccco3)oc2SCC(N)=O)cc1 | -24% | -10% | 1% | -25% | ?
CCN(CC)S(=O)(=O)c1ccc(N2CCOCC2)c(NS(=O)(=O)c2ccc(C(C)C)cc2)c1 | 25µM* | 7% | 5% | ? | 21%
COc1ccc(NC(=O)Nc2ccccc2SC)cc1 | -9% | -14% | -10% | 29% | 50µM*
CC(=O)NC(NC(=S)Nc1ccccc1Br)C(Cl)(Cl)Cl (stereo not given) | -3% | 9% | -4% | -4% | 28µM*
CC1=C(C(=O)Nc2ccccc2)C(c2ccc(C)o2)n2c(s/c(=C\c3ccco3)c2=O)=N1 (stereo not given) | -13% | 50µM* | 50µM* | 19% | ?
Cc1ccc(CN(C)C2CCN(C)CC2)cc1 | ? | -5% | 6% | 1% | .
Cc1noc(C)c1-c1ccc2ncnc(Nc3ccc(F)cc3)c2c1 | . | . | 6% | . | 21%[0.501 µM]
CSc1cc2c(s1)c1cnn(Cc3cccc(N)c3)c(=O)c1n2C | 3.5µM* | . | . | . | .
O=C(N/N=C/c1ccc(O)c(O)c1)c1ccc(-n2cnnn2)cc1 | ? | 50µM* | . | -12% | ?
CCS(=O)(=O)Nc1cccc(C2=NN(S(=O)(=O)c3ccc(F)cc3)C(c3cccs3)C2)c1 (stereo not given) | -14% | -11% | 7% | 31% | -29%[59 µM]
COc1ccccc1CNC(=O)C12CC3CC(CC(C3)C1)C2 | 79µM* | 38% | 11% | 10% | .
CCCn1c(=O)[nH]c2nc(-c3ccc(S(=O)(=O)O)cc3)[nH]c2c1=O | . | . | 23% | . | .
COc1ccc(C2=NS(=O)(=O)N(C)C(C(=O)Nc3ccc(C)cc3)=C2)cc1 | -20% | ? | 3% | -3% | ?
O=C(CN1CCCCC1)Nc1ccc(S(=O)(=O)N2CCCCCC2)cc1 | -15% | 3% | 15% | 19% | ?
CCOC(=O)C1=C(C)NC(=O)CC1c1cc2c(cc1[N+](=O)[O-])OCO2 (stereo not given) | -31% | . | ? | 23% | 22µM*
CCOC(=O)C(=O)Nc1nnc(C2CCCCC2)s1 | -8% | -14% | ? | -10% | 8.9µM*
Cc1nnc(N2CCCC(C(=O)NCc3ccc(OC(C)C)cc3)C2)c2nn(-c3ccccc3)c(C)c12 (stereo not given) | -18% | -8% | 89µM* | 57% | .
Cc1ccc2cc3cc(C(=O)NCCCN4CCCC4)oc3nc2c1 | ? | -16% | 18% | 22% | 79µM*
OCC1(CO)COC2(CCCC2)N1 | 16µM* | 4% | 2% | -6% | -5%[12.7 µM]
COCCN(C(=O)CSc1nc2ccc(OC)cc2[nH]1)c1c(N)n(Cc2ccccc2)c(=O)[nH]c1=O | -21% | 5% | . | 23% | 20µM*
COc1ccc2c(CNCc3ccco3)c(C(=O)O)n(Cc3cccc(F)c3)c2c1 | -29% | ? | . | -11% | -34%[59 µM]
Cc1cccc(Nc2ncnc3c2cnn3Cc2ccccc2)c1 | ? | ? | -11% | 23% | 50µM*
SMILES | JMJD2A Tudor | BAZ2B inh | Sfp inh | HP1b binding inh | G9a block
Cc1ccc(C)c(S(=O)(=O)N2CCN(C(=O)CCC(=O)NCc3ccc(Cl)cc3Cl)CC2)c1 | -14% | . | . | 26% | .
COc1ccc2[nH]c(=O)c(CN(C(=O)c3ccccn3)C3CCCCC3)cc2c1 | 7% | 17% | -20% | -13% | 28µM*
CNC(=S)N/N=C(\C)c1ccc(N2CCOCC2)cc1 | -33% | ? | 50µM* | 31% | ?
COc1cc(C(=O)Oc2ccc(C(=S)N3CCOCC3)cc2)cc(OC)c1OC | 3% | 0% | -16% | 9% | .
Cc1ccc(C)c(NCC(O)c2ccccc2)c1 (stereo not given) | -16% | -33% | 25% | 3% | 71µM*
Cc1cc(N2C(=O)c3ccccc3C2=O)no1 | -11% | . | . | . | .
COc1cc(C2CC(=O)Oc3c2c(=O)n(C)c2ccccc32)cc(OC)c1OC (stereo not given) | -19% | 50µM* | 13% | ? | -8%
Cc1cc2cc(CNC(=O)c3cccs3)ccc2n1C | ? | 50µM* | 45µM* | -15% | 50µM*
Cc1cc(OCCN2CCCCC2)nc2ccccc12 | ? | -23% | 13% | 5% | -6%[12.7 µM]
Cc1ccc(NC(=S)c2ccccc2)cc1 | -1% | -31% | 9% | 8% | -18%[59 µM]
Cc1ccc2occ(-c3nn[nH]n3)c(=O)c2c1 | 28µM* | 50µM* | -12% | 15% | ?
O=C(C1CCCN(Cc2ccccc2F)C1)N1CCCC1 (stereo not given) | 28µM* | 56µM* | -20% | ? | 40µM*
CCC(=O)[C@@]1(O)C(=O)N2C(=C3C(=O)OCCC31)N(Cc1ccccc1)C(C)=C(C(=O)OC)C2c1ccccc1 (stereo not given in full) | . | . | 23% | . | .
NC(=O)c1c(NC(NC(=O)c2ccco2)(C(F)(F)F)C(F)(F)F)sc2c1CCCC2 | -9% | ? | 22µM* | 2% | ?
COC(=O)CN1C(=S)N(c2ccc(Cl)cc2)C(=O)C1CC(=O)Nc1ccc(Cl)cc1 (stereo not given) | -5% | ? | 79µM* | -13% | 19%[59 µM]
Cc1ccc(-n2nc(C(=O)c3ccccc3)n3c(=O)c(Cc4ccccc4)nnc23)cc1 | -20% | . | . | 6% | .
COc1ccc(CN(C)C2CCN(C)CC2)cc1OC | 89µM* | 56µM* | 6% | 1% | 28µM*
CSc1ccc(NC(=O)N2CCC(C(=O)c3ccc(F)cc3)CC2)cc1 | -34% | -24% | -7% | -2% | ?
O=C(c1ccc2nc(-c3ccco3)c(-c3ccco3)nc2c1)N1CCN(c2ccccc2)CC1 | ? | ? | ? | -16% | ?
O=C1C=CC(=O)N1c1ccc(OC(F)F)cc1 | 16µM* | ? | ? | 20µM* | 1.4µM*
CCOC(=O)C1CCCN(c2c(C(=O)c3ccc(OCC)cc3)cnc3ccccc23)C1 (stereo not given) | ? | -39% | . | 6% | ?
Cc1c(NC(=O)c2ccc(-c3ccc(F)cc3)o2)cccc1-c1nc2ncccc2o1 | -20% | -32% | . | 36% | -24%[59 µM]
COc1ccccc1NC(=O)CN1CCN(CC(=O)Nc2ccc(F)cc2)CC1 | -3% | 9% | -3% | 40% | ?
Cc1ccc(C(=O)COC(=O)c2cn3ccccc3n2)cc1 | -15% | -4% | 16% | 35% | -3%
O=C(N/N=C/c1ccccn1)c1cc(-c2ccccc2Cl)n[nH]1 | -34% | 56µM* | 7% | 30% | 68%[59 µM]
